Screening results from PubChem BioAssay.
CRFBP-R2 agonist = CRF-BP/CRF-R2 complex agonism; HEK293 CRF-R2/CRF-BP, calcium dye fluorescence (FLIPR); percent of saturating CRF peptide response; activation, % at 13.2 µM; 0.46% of 350,000 active; AID 588473;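 active means activation of at least 50%, plus an integration ratio under a set limit after plate pattern correction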;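 further: plate controls were neutral control wells without compound for no effect and CRF at EC100 for full effect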
CRFR2-BP antag = blocks CRF-induced signaling of the CRF-BP/CRF-R2 complex | HEK293 CRF-R2/CRF-BP, CRF-induced calcium fluorescence | 0.59% of 350,000 active | AID 588475 | inhibition, % at 11.8 µM;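 active means inhibition of the ligand-induced calcium signal above about 50% at the single tested concentration, limit read from the data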
MPTP block = permeability transition pore inhibition. inhibition, % at 10 µM. isolated mouse mitochondria, Ca2+ swelling absorbance, 30 min. AID 602449. 1.4% of 360,000 active;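 active means inhibition of 50% or more, scaled per plate between neutral and stimulator controls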;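 further: 0% = DMSO wells given calcium and 100% = 1 mM EGTA wells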
ANO1 activ = activators or potentiators of mouse TMEM16A chloride channel; HEK293 TMEM16A/YFP-H148Q/I152L, iodide quench fluorescence; stronger effect = lower value; B-score at 10 µM; 0.3% of 340,000 active;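 active means fluorescence-ratio B-score plate-corrected deviation score at least 3 library SD below zero, with starting fluorescence score within 5 deviations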;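 further: channel opened by trigger with iodide after compound preincubation; score built on the fluorescence ratio of max minus min over baseline; more negative score means more quench and so TMEM16A activation or potentiation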
ANO1 block = blocks the mouse calcium-activated chloride channel TMEM16A; HEK293 TMEM16A/YFP iodide influx fluorescence, ionomycin; normalized B-score (activity score, 25-100; higher = stronger inhibition) at 10 µM; 1.2% of 310,000 active; AID 588511;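 active means ratio plate-corrected score three or more library SD toward inhibition, starting fluorescence score within five deviations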;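 further: score derived from kinetic fluorescence span divided by baseline fluorescence per well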
NR3A LBD binder = modulators (binders) of human NR3A ligand-binding domain. Tm shift relative to glycine control, % at 25 µM. 2.5% of 340,000 active. AID 1259313. NR3A LBD differential scanning fluorimetry, Tm shift; 0% = protein alone, 100% = glycine-bound protein;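 active means melting temperature shift of at least 10% of the positive control shift, at one fixed dose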
Active calls of the source: *; i = inactive; · = no result given. This is a sample that favours compounds with a hit; in the whole collection about 5.1% have one here.

SMILES	CRFBP-R2 agonist	CRFR2-BP antag	MPTP block	ANO1 activ	ANO1 block	NR3A LBD binder
CCOc1cc(/C=C2/C(=O)ON=C2C)ccc1OCc1ccccc1	14.9	-13.7	·	·	i	26.2*
CCOC(=O)C(=O)N(C)c1c(CC)nc2c(OCc3ccccc3C)cccn12	·	·	2.8	·	·	·
CCCc1[nH]c2ccc(C(=O)OC)cc2c1CCC	1.1	0.6	1.4	i	i	-8.1
Cc1cccc(S(=O)(=O)Nc2ccc(-c3nc4ccc(C)cc4s3)cc2)c1	2.7	-50.9	5.0	i	i	3.0
COc1ccccc1-n1cnnc1SCC(=O)NC1CCCC1	-2.3	1.7	0.7	i	·	-1.6
CC(C)Nc1nc(-c2ccncc2)nc(-c2ccc(Cl)cc2)c1C#N	-3.0	-118.9	0.3	i	i	10.5*
Cc1nn(Cc2ccc(Cl)cc2)c(C)c1NC(=O)Cn1nc([N+](=O)[O-])c(Cl)c1C	3.5	16.8	-1.2	i	i	-1.5
COc1ccc(/C=C2/SC(=O)N(NS(=O)(=O)c3ccccc3)C2=S)cc1OC	-0.4	52.4*	3.1	i	i	-7.0
COc1ccc(C(CCNCc2ccc(OC(C)C)cc2)c2ccccc2OC)cc1 (stereo unspecified)	0.9	-7.9	3.3	i	25*	0.2
CC1CCN(c2ccc3c(c2)S(=O)(=O)c2cccc(C(=O)NC[C@@H]4CCCO4)c2C3=O)CC1	20.9	-3.8	-0.7	i	·	3.9
CC(=O)Oc1ccc2c(c1)Oc1cc(OC(C)=O)ccc1C21OC(=O)c2ccccc21	367.5*	-340.6	0.5	i	i	-1.1
COc1ccc(NC(=O)CN(C)CC(=O)c2[nH]c(C)c(C(C)=O)c2C)cc1	0.1	2.0	-0.8	i	·	-1.2
COc1ccc(C(=O)O/N=C(\N)c2ccncc2)cc1OC	6.5	-13.1	-2.4	i	i	-1.2
CCCCN(C(=O)c1cc(S(=O)(=O)N2CCCCCC2)ccc1OC)c1c(N)n(CCC)c(=O)[nH]c1=O	-1.4	-3.0	0.3	i	i	1.4
Cc1ccccc1NC(=S)NCCc1c[nH]c2ccccc12	-1.2	19.9	2.2	i	i	-10.0
CCOC(=O)C1CCN(C(=O)COC(=O)c2ccc(=O)n(Cc3ccccc3)n2)CC1	0.6	-7.6	0.1	i	i	-2.1
NS(=O)(=O)c1ccc(NC(=O)COC(=O)c2ccc(S(=O)(=O)N3CCOCC3)cc2)cc1	3.1	-20.4	-0.4	i	·	14.0*
COc1cc(NC(=O)c2ccccc2)ccc1NC(=O)c1cc2ccccc2o1	5.2	5.3	0.6	i	i	1.6
O=[N+]([O-])c1ccc2nc(-c3ccccc3)[nH]c2c1	6.0	5.9	46.6	i	i	16.5*
COc1ccc(-c2noc(CCC(=O)N3CCN(c4cccc(C(F)(F)F)c4)CC3)n2)cc1	4.8	2.5	-1.0	i	100*	-13.7
CSc1ccc(/C=N/NC(=O)c2ccc(O)cc2)cc1	-2.1	-22.6	4.1	i	i	25.9*
Nc1c(N(CCCO)C(=O)C2CCCCC2)c(=O)[nH]c(=O)n1Cc1ccccc1	-3.1	-10.7	-0.2	i	·	-0.2
COc1ccccc1C(=O)Oc1ccc2c(c1)O/C(=C\c1ccncc1)C2=O	124.2*	-60.2	0.6	i	i	-2.1
CCC(C)Nc1nc(Cl)nc(NCCOc2ccccc2)n1 (stereo unspecified)	-0.3	23.3	-0.5	i	i	13.4*
Cc1ccc(S(=O)(=O)CCC#N)cc1	-1.2	4.6	-0.7	i	i	-1.6
SMILES	CRFBP-R2 agonist	CRFR2-BP antag	MPTP block	ANO1 activ	ANO1 block	NR3A LBD binder
N#C/C(=C(/O)COC(=O)COc1cccc(Br)c1)c1nc2ccccc2[nH]1	4.4	100.0*	1.2	i	i	-5.9
O=S(=O)(c1ccc2nc(-c3ccccc3)[nH]c2c1)N1CCN(c2ccc(Cl)cc2)CC1	1.9	-17.2	38.7	i	i	13.4*
COc1cc2c(cc1NC(=O)c1cccnc1)oc1ccccc12	-1.0	1.3	-3.3	i	i	20.4*
Cn1cc(C(c2ccccc2OCC(=O)O)c2cn(C)c3ccccc23)c2ccccc21	0.8	13.5	3.4	i	25*	1.4
O=C(CSc1nnc(CNc2ccc(F)cc2)n1CC1CCCO1)N1CCOCC1 (stereo unspecified)	-0.3	2.0	-0.3	i	·	-0.9
Cc1c(C(=S)Nc2ccccc2)cnn1-c1ccc([N+](=O)[O-])cc1	0.1	6.4	9.8	i	i	-8.3
CCCNC(=O)C1(C)CCCN(C(=O)c2c(C)noc2C)C1 (stereo unspecified)	·	·	-0.9	·	·	·
Cc1ccc(C)c(C(C)NC(=O)c2ccccc2Br)c1 (stereo unspecified)	-1.4	63.6*	-8.7	i	i	-0.4
Cc1ccc(C)c(N2CCN(C(=O)CCc3nc(-c4cccc(Br)c4)no3)CC2)c1	3.6	0.2	0.1	·	·	-1.0
Cc1cc(NC(=O)CSc2[nH]c(=O)cc(C(F)(F)F)c2C#N)no1	0.8	-2.2	0.9	i	·	-4.5
Cc1ccc(-n2c(=O)c3sccc3n(Cc3cc(=O)n4ccccc4n3)c2=O)cc1F	·	·	·	·	i	·
CC(=O)N=c1sc(S(N)(=O)=O)nn1C	-1.9	110.9*	-0.3	i	i	4.4
C/C(=N\NC(=O)COc1ccccc1)c1ccc(O)cc1	-3.3	3.9	-1.2	i	i	13.1*
NC(=O)CC[C@H](NC(=O)c1ccc(F)cc1)C(=O)OCC(=O)NCc1ccc2c(c1)OCO2	-0.4	5.0	1.6	i	·	0.2
Cc1cccc(C(=O)O/N=C(\N)c2ccc(Cl)cc2)c1	-0.1	-4.1	0.3	i	i	10.5*
COC(=O)Cn1c(=O)c2c(nc3n2CC(C)CN3Cc2ccccc2)n(C)c1=O (stereo unspecified)	-1.4	-7.9	0.6	i	i	0.7
COc1ccc(C(=O)O/N=C(\N)c2cccc(C)c2)cc1OC	-3.8	-12.8	0.6	i	i	18.4*
CC(C)CCNC(=S)Nc1ccccc1F	-0.2	27.0	1.4	i	i	13.7*
CCOC(=O)c1ccc(N2C=C(C(=O)OC)C(c3cccc(O)c3)C(C(=O)OC)=C2)cc1	-0.2	10.6	1.9	i	i	-441.5
CCNC(=O)C1(C)CCN(C(=O)c2ccc3snnc3c2)C1 (stereo unspecified)	·	·	-1.6	·	·	·
COc1ccc(Cn2ccnc2SCC(=O)NC2CCCC2)cc1	-1.6	-7.9	-0.3	i	i	-0.9
CC(C)(C)N(Cc1ccccc1)C(=O)COC(=O)C1CCN(c2ccc(C(F)(F)F)cn2)CC1	1.2	-2.7	-2.7	-44*	·	7.3
